# About 83,000 compounds went through this panel and 20% of them were active in at least one assay; those are over-represented in the sample as a whole.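 Interpretation: 100, growth as untreated; towards 0, rising growth inhibition; 0, no net growth; 0 to -100, cell death. Compounds scoring below 10 were considered active.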 A number with no mark means an inactive call. Calls of active or inactive are those of the source.
# Columns and labels:
# Test in all cases: NCI-60 one-dose screen, 48 h (100 = growth as untreated, 0 = no growth, -100 = all killed)
# NCI-H23 lung = conditions: 10 µM unless noted
# NCI-H226 lung = conditions: 10 µM unless noted
# NCI-H322M lung = conditions: 10 µM unless noted
# HOP-62 NSCLC = conditions: 10 µM unless noted
# NCI-H460 lung = conditions: 10 µM unless noted
# 786-0 renal = conditions: 10 µM unless noted
# MDA-MB-231 breast = conditions: 10 µM unless noted
# SF-268 CNS = conditions: 10 µM unless noted
# SF-539 CNS = conditions: 10 µM unless noted
# M14 melanoma = conditions: 10 µM unless noted
# HCT-15 colon = conditions: 10 µM
# U251 CNS = conditions: 10 µM unless noted
# UACC-62 melanoma = conditions: 10 µM unless noted
# SK-MEL-28 melanoma = conditions: 10 µM unless noted
# UO-31 renal = conditions: 10 µM unless noted
# OVCAR-5 ovarian = conditions: 10 µM unless noted
# MDA-MB-435 melanoma = conditions: 10 µM unless noted
# SW-620 colon = conditions: 10 µM unless noted
# MCF7 breast = conditions: 10 µM unless noted
# KM12 colon = conditions: 10 µM unless noted
Structure (SMILES),growth (NCI-H23 lung),growth (NCI-H226 lung),growth (NCI-H322M lung),growth (HOP-62 NSCLC),growth (NCI-H460 lung),growth (786-0 renal),growth (MDA-MB-231 breast),growth (SF-268 CNS),growth (SF-539 CNS),growth (M14 melanoma),growth (HCT-15 colon),growth (U251 CNS),growth (UACC-62 melanoma),growth (SK-MEL-28 melanoma),growth (UO-31 renal),growth (OVCAR-5 ovarian),growth (MDA-MB-435 melanoma),growth (SW-620 colon),growth (MCF7 breast),growth (KM12 colon)
COc1cc[c]([Hg][Cl])cc1,47%,100%,99.1%,82.6%,43.9%,56%,46.2%,56.8%,85.2%,17%,-42.8% (active),-26% (active),12.5%,20.7%,96.6%,105%,34.3%,18.9%,27.9%,102%
S=P(Nc1ccccc1)(Nc1ccccc1)c1ccccc1,92.5%,112%,107%,90.7%,103%,94.6%,90%,90.8%,95.8%,97.7%,104%,92.1%,84.2%,119%,87.7%,99.6%,101%,103%,109%,102%
O=[N+]([O-])c1cccc([As]=[As]c2cccc([N+](=O)[O-])c2)c1 (stereo not drawn),-36.4% (active),-60.7% (active),-97.4% (active),-95.1% (active),-65.7% (active),-93% (active),-91.8% (active),-92.1% (active),-99.7% (active),-94.4% (active),-83.5% (active),-96.1% (active),-97.6% (active),-98.4% (active),-98.7% (active),-85.2% (active),-91.5% (active),-68.8% (active),-53.6% (active),-92.7% (active)
CCOCC1(CCc2ccccc2)C(=O)NC(=S)NC1=O,94%,106%,114%,104%,113%,102%,100%,102%,99.9%,105%,107%,101%,104%,117%,84%,107%,108%,109%,103%,110%
Nc1ccc([N+](=O)[O-])c2c1Oc1ccccc1O2,94.3%,87.4%,93.9%,90.9%,111%,82.7%,97%,107%,89.7%,106%,87.8%,90.2%,81.7%,116%,10%,88.1%,106%,104%,101%,99.8%
Nc1ncnc2c1c(C(=O)NO)cn2C1OC(CO)C(O)C1O (stereo not drawn),-4.58% (active),13.6%,3.28% (active),5.73% (active),-21.6% (active),9.38% (active),-6.16% (active),-24.7% (active),-32.4% (active),-53.8% (active),-9.1% (active),11.9%,-86.1% (active),-52.3% (active),-58.2% (active),16.5%,-72% (active),-3.16% (active),-47.3% (active),-29.9% (active)
ClCCN(CCCl)c1ccc(/C=C\c2ccnc3ccccc23)cc1,61.6%,69.1%,92.3%,120%,56.3%,84.2%,92.2%,94.9%,92.5%,85.5%,75%,76.4%,59.2%,98.1%,70.8%,119%,76%,77.2%,61.5%,83.1%
CCOc1cc(/C=N\Nc2nnc(C)n2N)c(C)cc1N(CCCl)CCCl,-20.2% (active),26.6%,11.3%,22.6%,4.94% (active),13.1%,38.2%,28.2%,34.5%,13.8%,25.5%,14.4%,-1.59% (active),37.4%,-42.2% (active),52.6%,7.67% (active),10.4%,9.29% (active),13.8%
[Cl][Hg][n]1cnc2c(Cl)c(Cl)c(Cl)cc21,101%,119%,93.4%,109%,98.1%,112%,108%,88%,101%,94.5%,100%,78.2%,86.5%,107%,86.4%,132%,107%,114%,78.3%,97.8%
CC(=O)[O][Hg][c]1ccccc1,-84.5% (active),81.9%,40.1%,-87.9% (active),-52.1% (active),-96.4% (active),-54.8% (active),-86.4% (active),-53.6% (active),-90% (active),-65.5% (active),,-69% (active),-88.4% (active),-94.2% (active),,-89.2% (active),-92.9% (active),-75.2% (active),-95.3% (active)
O=C(C(=O)N1CCCC1)c1cn(CCCCCn2cc(C(=O)C(=O)N3CCCC3)c3ccccc32)c2ccccc12,91.1%,89%,93.9%,102%,91.3%,105%,77.2%,91.4%,94.8%,95.9%,97.5%,88%,65.3%,106%,61.6%,106%,87.6%,91.9%,86.6%,86.3%
CC(C)(NC(=O)c1nn(CCCCCF)c2ccccc12)c1ccccc1,101%,80.2%,105%,94.2%,102%,89.3%,98.1%,96%,100%,85.5%,96.3%,84.4%,75.4%,111%,76.3%,103%,103%,102%,98.3%,107%
C/C(=C\C(=O)O[C@H]1[C@@H]2[C@H](C)CC[C@H]2[C@]2(C)O[C@@]1(C1CCCCC1)C[C@H]2OC(=O)CO)c1ccccc1,50.8%,41.1%,84.5%,55.1%,13.7%,-16% (active),55.5%,26%,77.2%,47.4%,18.7%,24.2%,63.2%,64.6%,-47.2% (active),82.9%,61.7%,43.1%,3.04% (active),38.2%
N#C[Se]CCCNS(=O)(=O)C1CC2C=CC1C2 (stereo not drawn),-37.5% (active),-66.5% (active),-19.9% (active),-71.6% (active),-18.3% (active),-87.4% (active),-71.8% (active),-55.7% (active),-77.9% (active),-47.9% (active),-1.27% (active),-76.6% (active),-54.1% (active),-15.3% (active),-98.7% (active),4.98% (active),-41.2% (active),1.26% (active),2.16% (active),-5.35% (active)
CC(=O)Oc1ccc(Cl)cc1,94.2%,91.3%,106%,87.8%,101%,99.5%,95.8%,83.6%,89.1%,98.6%,95.1%,97.8%,91.9%,89.5%,59%,88.7%,101%,89.9%,87.4%,86.3%
O=C1C=CC(=O)C2C1C1(Cl)C(Cl)=C(Cl)C2(Cl)C1(Cl)Cl (stereo not drawn),58%,56.9%,77.2%,63.5%,57.5%,73.9%,44.8%,47.6%,62.5%,44.4%,54.3%,60.8%,46.1%,67.7%,44.9%,78.3%,3.15% (active),64.7%,47%,38.9%
